For 3 compounds, outcome and AC50 results are on record in PubChem BioAssay (EPA / NIEHS).

Holding throughout (settings): mRNA level, 48 h; actives raise or lower the signal
Read-out in assay [1]: Apolipoprotein A-V (APOA5) gene, APOA5 (gene 116519)
Description: LTEA_HepaRG_APOA5: Life Technologies and Expression Analysis (LTEA) Assay for Apolipoprotein A-V (APOA5) gene using HepaRG (AID 2283474). Summed up:
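APOA5 transcript levels were quantified by qRT-PCR, normalized to three housekeeping genes, after 48 h chemical treatment of HepaRG cells (8 points, 100 uM maximum, half-log steps, 0.5% DMSO). Curves fitted in both directions against vehicle.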

Read-out in assay [2]: Apoptosis regulator Bcl-2 (Homo sapiens) (UniProt P10415)
Description: LTEA_HepaRG_BCL2: Life Technologies and Expression Analysis (LTEA) Assay for Bcl-2 gene using HepaRG (AID 2283475). The method in brief:
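Differentiated human HepaRG cells in serum-free induction medium exposed 48 h, in duplicate, to 8-point half-log series from 100 uM in 0.5% DMSO. BCL2 mRNA by qRT-PCR (TaqMan/Fluidigm), normalized to ACTB, GAPDH, POLR2A; bidirectional fit against DMSO.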

Read-out in assay [3]: Bcl-2 (BID) gene, BID (gene 637)
Description: LTEA_HepaRG_BID: Life Technologies and Expression Analysis (LTEA) Assay for Bcl-2 (BID) gene using HepaRG (AID 2283476). The method in brief: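 Gene expression by qRT-PCR in HepaRG cells after 48 h exposure, duplicate wells, eight half-log concentrations topping at 100 uM in 0.5% DMSO. Normalized to ACTB, GAPDH, POLR2A; bidirectional fitting relative to DMSO.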

Read-out in the next assay: Caspase-3 (Homo sapiens) (UniProt P42574)
Description: LTEA_HepaRG_CASP3: Life Technologies and Expression Analysis (LTEA) Assay for cysteine-aspartic acid protease (CASP3) using HepaRG (AID 2283477). The method in brief: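 Expression of CASP3 was quantified by TaqMan qRT-PCR against three housekeeping genes (ACTB, GAPDH, POLR2A), bidirectionally versus 0.5% DMSO. HepaRG cultures received compounds in duplicate, top 100 uM with half-log steps, for 48 h in serum-free induction medium.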

Read-out in assay [4]: Cytochrome P450 (CYP24A1), CYP24A1 (gene 1591)
The experiment in a line: LTEA_HepaRG_CYP24A1: Life Technologies and Expression Analysis (LTEA) Assay for Cytochrome P450 (CYP24A1) using HepaRG (AID 2283478). Summed up: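 mRNA of CYP24A1 quantified by TaqMan qRT-PCR (ACTB/GAPDH/POLR2A normalization) after 48 h chemical exposure of HepaRG cells, top concentration 100 uM, half-log steps, 0.5% DMSO vehicle, duplicates. Curves fitted bidirectionally against DMSO baseline.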

Read-out in assay [5]: Cytochrome P450 (CYP1A2), CYP1A2 (gene 1544)
The experiment in a line: LTEA_HepaRG_CYP1A2: Life Technologies and Expression Analysis (LTEA) Assay for Cytochrome P450 (CYP1A2) using HepaRG (AID 2283479). The method in brief:
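CYP1A2 transcript measured by TaqMan qRT-PCR against three housekeeping genes after 48-hour chemical exposure of HepaRG cells. Eight-point half-log series topping at 100 uM in 0.5% DMSO, duplicates; gain or loss fitted relative to vehicle.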

Read-out in assay [6]: cysteine-aspartic acid protease (CASP8), CASP8 (gene 841)
Description: LTEA_HepaRG_CASP8: Life Technologies and Expression Analysis (LTEA) Assay for cysteine-aspartic acid protease (CASP8) using HepaRG (AID 2283480). The method in brief: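 HepaRG, 48 h exposure, duplicate wells; 8 conc, half-log from 100 uM, 0.5% DMSO. Serum-free induction medium. CASP8 mRNA by TaqMan qRT-PCR, norm. ACTB/GAPDH/POLR2A; gain/loss fitted vs DMSO.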

Read-out in assay [7]: Cytochrome P450 (CYP2B6), CYP2B6 (gene 1555)
Description: LTEA_HepaRG_CYP2B6: Life Technologies and Expression Analysis (LTEA) Assay for Cytochrome P450 (CYP2B6) using HepaRG (AID 2283481). The method in brief:
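CYP2B6 transcript level quantified by qRT-PCR against three housekeeping genes, fitted bidirectionally relative to DMSO. HepaRG cultures received chemicals for 48 h, 8-point half-log series from 100 uM in 0.5% DMSO, duplicate wells, serum-free induction medium.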

Read-out in assay [8]: Cytochrome P450 2C19 (Homo sapiens) (UniProt P33261)
Description: LTEA_HepaRG_CYP2C19: Life Technologies and Expression Analysis (LTEA) Assay for CYP2C19 using HepaRG (AID 2283482). The method in brief: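 CYP2C19 transcript levels by qRT-PCR, normalized to three housekeeping genes, in HepaRG cells after 48 h chemical exposure. Eight-point half-log series topping at 100 uM, 0.5% DMSO vehicle. Increases and decreases both fitted against DMSO.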

Read-out in the next assay: CYP2C8 (gene 1558)
Description: LTEA_HepaRG_CYP2C8: Life Technologies and Expression Analysis (LTEA) Assay for CYP2C8 using HepaRG (AID 2283483). The method in brief:
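CYP2C8 mRNA induction or loss, by qRT-PCR normalized to ACTB/GAPDH/POLR2A, is read in HepaRG cells after 48 h treatment. Concentrations run from 100 uM down in half-log dilutions, with 0.5% DMSO as vehicle and baseline.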

Read-out in a further assay: CYP2C9 (gene 1559)
The experiment in a line: LTEA_HepaRG_CYP2C9: Life Technologies and Expression Analysis (LTEA) Assay for CYP2C9 using HepaRG (AID 2283484). Summed up:
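Cells plated 48 h, switched to serum-free induction medium, then treated in duplicate for 48 h at eight concentrations (max 100 uM, 0.5% DMSO). RNA then analysed by qRT-PCR for CYP2C9; curves fitted in both directions relative to DMSO.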

Read-out in the next assay: CYP2E1 (gene 1571)
Description: LTEA_HepaRG_CYP2E1: Life Technologies and Expression Analysis (LTEA) Assay for CYP2E1 using HepaRG (AID 2283485). Summed up:
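HepaRG cells, plated 48 h, then exposed 48 h in serum-free induction medium to eight half-log concentrations from 100 uM in 0.5% DMSO, duplicate. CYP2E1 mRNA by qRT-PCR, normalized to ACTB/GAPDH/POLR2A; bidirectional fit versus DMSO.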

Read-out in a further assay: CYP4A11 (gene 1579)
The experiment in a line: LTEA_HepaRG_CYP4A11: Life Technologies and Expression Analysis (LTEA) Assay for CYP4A11 using HepaRG (AID 2283486). Summed up:
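Readout is CYP4A11 transcript level by qRT-PCR, normalized to three housekeeping genes and fitted bidirectionally against 0.5% DMSO. Human HepaRG cells were treated 48 h, in duplicate, with an 8-point half-log series topping at 100 uM.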

Read-out in assay [9]: Cytochrome P450 3A4 (Homo sapiens) (UniProt P08684)
Description: LTEA_HepaRG_CYP3A4: Life Technologies and Expression Analysis (LTEA) Assay for CYP3A4 using HepaRG (AID 2283487). Summed up:
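In a human hepatic line (HepaRG), duplicate wells were treated 48 h with up to 100 uM chemical in half-log dilutions. Endpoint: CYP3A4 mRNA induction or loss relative to 0.5% DMSO vehicle, by qRT-PCR.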

Read-out in assay [10]: DNA damage-inducible transcript 3 (DDIT3), DDIT3 (gene 1649)
The experiment in a line: LTEA_HepaRG_DDIT3: Life Technologies and Expression Analysis (LTEA) Assay for DNA damage-inducible transcript 3 (DDIT3) using HepaRG (AID 2283488). The method in brief:
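HepaRG cells, 48 h after plating, exposed 48 h in serum-free induction medium to 8 half-log concentrations up to 100 uM in 0.5% DMSO, in duplicate. DDIT3 mRNA measured by TaqMan qRT-PCR, normalized to ACTB, GAPDH and POLR2A. Fitted bidirectionally against DMSO.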

Read-out in assay [11]: Pro-epidermal growth factor (Homo sapiens) (UniProt P01133)
Description: LTEA_HepaRG_EGF: Life Technologies and Expression Analysis (LTEA) Assay for Epidermal growth factor (EGF) using HepaRG (AID 2283489). Summed up: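 EGF transcript measured by Fluidigm TaqMan qRT-PCR with three housekeeping genes for normalization, 48 h after dosing HepaRG cultures in duplicate (top 100 uM, half-log steps, 0.5% DMSO vehicle). Gain or loss relative to DMSO fitted.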

Read-out in assay [12]: Early growth response protein 1 (EGR1) transcription factor, EGR1 (gene 1958)
The experiment in a line: LTEA_HepaRG_EGR1: Life Technologies and Expression Analysis (LTEA) Assay for Early growth response protein 1 (EGR1) transcription factor using HepaRG (AID 2283490). The method in brief: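 Read-out is EGR1 mRNA level by qRT-PCR, normalized to three housekeeping genes and analysed for gain or loss of signal against 0.5% DMSO. Source cells: human HepaRG, treated 48 h at up to 100 uM in half-log dilutions.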

Read-out in assay [13]: Ezrin (EZR), EZR (gene 7430)
The experiment in a line: LTEA_HepaRG_EZR: Life Technologies and Expression Analysis (LTEA) Assay for Ezrin (EZR) using HepaRG (AID 2283491). Summed up: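 Gain or loss of EZR mRNA is scored relative to 0.5% DMSO in human HepaRG cultures treated 48 h with test chemicals in duplicate, eight half-log concentrations from 100 uM.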

Read-out in assay [14]: Cytochrome P450 3A7 (Homo sapiens) (UniProt P24462)
Description: LTEA_HepaRG_CYP3A7: Life Technologies and Expression Analysis (LTEA) Assay for CYP3A7 using HepaRG (AID 2283492). The method in brief: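 CYP3A7 transcript measured by qRT-PCR (ACTB, GAPDH, POLR2A normalization) after 48 h chemical exposure of HepaRG cells in duplicate. Eight half-log concentrations, maximum 100 uM, 0.5% DMSO vehicle; bidirectional curve fitting against DMSO baseline.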

The source made the active and inactive calls. Rule for the calls: active = hit-call score of the fitted dose curve at least 0.9, where 1 is the maximum; inactive = score below 0.9.

Sequence of Cytochrome P450 2C19 (Homo sapiens) (P33261 whole entry, looked up): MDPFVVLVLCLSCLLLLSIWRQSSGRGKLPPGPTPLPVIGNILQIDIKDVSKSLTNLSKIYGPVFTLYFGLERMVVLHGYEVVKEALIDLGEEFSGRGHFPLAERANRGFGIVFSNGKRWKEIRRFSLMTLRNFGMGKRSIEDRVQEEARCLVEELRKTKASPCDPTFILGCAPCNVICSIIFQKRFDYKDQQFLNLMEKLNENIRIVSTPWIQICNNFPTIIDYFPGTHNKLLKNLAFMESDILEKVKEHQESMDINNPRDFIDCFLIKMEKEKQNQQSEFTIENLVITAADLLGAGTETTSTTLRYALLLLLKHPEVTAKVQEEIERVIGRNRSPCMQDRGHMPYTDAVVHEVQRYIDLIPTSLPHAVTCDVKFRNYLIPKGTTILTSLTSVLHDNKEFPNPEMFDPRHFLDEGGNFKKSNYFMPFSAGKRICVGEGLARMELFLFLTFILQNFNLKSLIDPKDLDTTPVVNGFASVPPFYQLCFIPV
Sequence of Caspase-3 (Homo sapiens) (P42574 whole entry, looked up): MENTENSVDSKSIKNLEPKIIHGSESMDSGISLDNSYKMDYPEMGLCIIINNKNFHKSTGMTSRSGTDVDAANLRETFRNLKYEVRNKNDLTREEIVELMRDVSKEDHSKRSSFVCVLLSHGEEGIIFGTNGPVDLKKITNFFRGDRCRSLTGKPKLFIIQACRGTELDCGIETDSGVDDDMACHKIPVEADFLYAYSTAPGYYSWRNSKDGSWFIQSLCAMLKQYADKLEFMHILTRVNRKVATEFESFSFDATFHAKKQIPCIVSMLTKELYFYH
Sequence of Cytochrome P450 3A7 (Homo sapiens) (P24462 whole entry, looked up): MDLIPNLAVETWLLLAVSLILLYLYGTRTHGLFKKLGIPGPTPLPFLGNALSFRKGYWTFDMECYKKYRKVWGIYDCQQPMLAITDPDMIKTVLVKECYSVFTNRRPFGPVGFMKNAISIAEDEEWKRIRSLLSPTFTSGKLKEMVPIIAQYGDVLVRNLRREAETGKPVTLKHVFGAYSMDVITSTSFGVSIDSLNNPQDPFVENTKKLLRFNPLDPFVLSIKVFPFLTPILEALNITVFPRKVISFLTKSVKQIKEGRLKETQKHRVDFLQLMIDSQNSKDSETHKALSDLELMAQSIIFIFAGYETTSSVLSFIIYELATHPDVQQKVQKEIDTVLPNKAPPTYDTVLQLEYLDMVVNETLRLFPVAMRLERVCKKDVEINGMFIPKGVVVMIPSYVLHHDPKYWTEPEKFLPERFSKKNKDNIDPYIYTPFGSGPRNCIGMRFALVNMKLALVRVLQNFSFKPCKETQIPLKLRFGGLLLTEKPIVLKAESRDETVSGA
Sequence of Cytochrome P450 3A4 (Homo sapiens) (P08684 whole entry, looked up): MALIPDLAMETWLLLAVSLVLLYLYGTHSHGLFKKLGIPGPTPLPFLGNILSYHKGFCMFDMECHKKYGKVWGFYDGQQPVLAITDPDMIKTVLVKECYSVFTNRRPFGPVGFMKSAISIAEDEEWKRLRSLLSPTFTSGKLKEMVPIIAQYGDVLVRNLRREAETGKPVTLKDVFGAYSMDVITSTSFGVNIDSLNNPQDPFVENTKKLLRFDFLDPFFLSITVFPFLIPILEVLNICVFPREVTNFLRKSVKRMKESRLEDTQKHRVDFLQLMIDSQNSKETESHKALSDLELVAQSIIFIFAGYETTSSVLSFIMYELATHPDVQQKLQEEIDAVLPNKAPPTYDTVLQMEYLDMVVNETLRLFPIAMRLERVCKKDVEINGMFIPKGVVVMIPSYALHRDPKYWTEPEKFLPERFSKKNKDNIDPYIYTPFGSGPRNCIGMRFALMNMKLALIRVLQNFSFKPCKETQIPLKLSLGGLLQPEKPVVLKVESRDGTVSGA
Sequence of Apoptosis regulator Bcl-2 (Homo sapiens) (P10415 whole entry, looked up): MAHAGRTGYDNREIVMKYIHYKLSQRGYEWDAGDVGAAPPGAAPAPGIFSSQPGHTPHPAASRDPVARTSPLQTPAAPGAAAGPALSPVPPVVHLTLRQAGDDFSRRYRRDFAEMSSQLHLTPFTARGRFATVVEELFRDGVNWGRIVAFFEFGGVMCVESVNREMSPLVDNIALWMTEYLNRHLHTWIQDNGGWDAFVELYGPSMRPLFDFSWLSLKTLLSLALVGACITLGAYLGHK

As for `CC1=CC(=O)CC(C)(C)C1`, the result (in [1]; in [2]; in assay [3]; with Caspase-3 (Homo sapiens); in [4]; in [5]) was inactive. The call (in assay [6]; in assay [7]; in assay [8]; in the assay with CYP2C8 (gene 1558); with CYP2C9 (gene 1559); in the assay with CYP2E1 (gene 1571)) was inactive. The result (in the assay with CYP4A11 (gene 1579); in assay [9]; in assay [10]; in assay [11]; in assay [12]; in assay [13]) was inactive. Besides, in [14], the call was inactive.
As for `CN(C)c1ccc(N=NS(=O)(=O)O)cc1`, the AC50 (in general, the midpoint of the concentration-response curve, whichever way the signal moves) in assay [1] was 12.8 µM (active); in assay [5], 13.8 µM (active); in the assay with CYP2C8 (gene 1558), 2.62 µM (active); in the assay with CYP2E1 (gene 1571) it was 22 µM (active). In addition, the call (in [2]; in assay [3]; in the assay with Caspase-3 (Homo sapiens); in assay [4]; in assay [6]; in assay [7]) was inactive. Moreover, the compound was called inactive (in assay [8]; with CYP2C9 (gene 1559); with CYP4A11 (gene 1579); in [9]; in [10]; in assay [11]). For the same compound, the outcome in assay [12], in assay [13] and in assay [14] was inactive.
For `CCn1nc(Cc2ccccc2)cc1C1CCN(C[C@H]2C[C@H](N(C)[C@@H](C(=O)O)C(C)C)C[C@@H]2c2cccc(F)c2)CC1`, the compound was classed as inactive (in assay [1]; in [2]; in [3]; with Caspase-3 (Homo sapiens); in [4]; in [6]). For the same compound, the result in assay [9], in assay [11], in assay [12], in assay [13] and in assay [14] was inactive. In addition, the AC50 was 79.9 µM (active) in [5]; 13.7 µM (active) in assay [7]; 17.6 µM (active) in [8]; 24.6 µM (active) with CYP2C8 (gene 1558); 27.8 µM (active) with CYP2C9 (gene 1559); 20.4 µM (active) with CYP2E1 (gene 1571). Further, the AC50 (with CYP4A11 (gene 1579); in assay [10]) was 50 µM (active) throughout.
